In ChEMBL document CHEMBL1961873, “Compounds: GSK PKIS; Assays: Nanosyn kinase panel” (2012):

Experiments:
[1] = biological target: PAS domain-containing serine/threonine-protein kinase (Homo sapiens) (UniProt Q96RG2); conditions: at 0.1 µM
[2] = biological target: PAS domain-containing serine/threonine-protein kinase (Homo sapiens) (UniProt Q96RG2); conditions: at 1 µM
[3] = biological target: Phosphorylase b kinase gamma catalytic chain, skeletal muscle/heart isoform (Homo sapiens) (UniProt Q16816); conditions: at 0.1 µM
[4] = biological target: Phosphorylase b kinase gamma catalytic chain, skeletal muscle/heart isoform (Homo sapiens) (UniProt Q16816); conditions: at 1 µM
[5] = biological target: Phosphorylase b kinase gamma catalytic chain, liver/testis isoform (Homo sapiens) (UniProt P15735); conditions: at 0.1 µM
[6] = biological target: Phosphorylase b kinase gamma catalytic chain, liver/testis isoform (Homo sapiens) (UniProt P15735); conditions: at 1 µM
[7] = biological target: Serine/threonine-protein kinase pim-1 (Homo sapiens) (UniProt P11309); conditions: at 0.1 µM
[8] = biological target: Serine/threonine-protein kinase pim-1 (Homo sapiens) (UniProt P11309); conditions: at 1 µM
[9] = biological target: Serine/threonine-protein kinase pim-2 (Homo sapiens) (UniProt Q9P1W9); conditions: at 0.1 µM
[10] = biological target: Serine/threonine-protein kinase pim-2 (Homo sapiens) (UniProt Q9P1W9); conditions: at 1 µM
[11] = biological target: Serine/threonine-protein kinase pim-3 (Homo sapiens) (UniProt Q86V86); conditions: at 0.1 µM
[12] = biological target: Serine/threonine-protein kinase pim-3 (Homo sapiens) (UniProt Q86V86); conditions: at 1 µM
[13] = biological target: MAP kinase-activated protein kinase 5 (Homo sapiens) (UniProt Q8IW41); conditions: at 0.1 µM
[14] = biological target: MAP kinase-activated protein kinase 5 (Homo sapiens) (UniProt Q8IW41); conditions: at 1 µM
[15] = biological target: Serine/threonine-protein kinase SIK1 (Homo sapiens) (UniProt P57059); conditions: at 0.1 µM
[16] = biological target: Serine/threonine-protein kinase SIK1 (Homo sapiens) (UniProt P57059); conditions: at 1 µM
[17] = biological target: Serine/threonine-protein kinase SIK2 (Homo sapiens) (UniProt Q9H0K1); conditions: at 0.1 µM
[18] = biological target: Serine/threonine-protein kinase SIK2 (Homo sapiens) (UniProt Q9H0K1); conditions: at 1 µM
[19] = biological target: Serine/threonine-protein kinase TBK1 (Homo sapiens) (UniProt Q9UHD2); conditions: at 0.1 µM
Chain of Serine/threonine-protein kinase TBK1 (Homo sapiens) (Q9UHD2 whole entry): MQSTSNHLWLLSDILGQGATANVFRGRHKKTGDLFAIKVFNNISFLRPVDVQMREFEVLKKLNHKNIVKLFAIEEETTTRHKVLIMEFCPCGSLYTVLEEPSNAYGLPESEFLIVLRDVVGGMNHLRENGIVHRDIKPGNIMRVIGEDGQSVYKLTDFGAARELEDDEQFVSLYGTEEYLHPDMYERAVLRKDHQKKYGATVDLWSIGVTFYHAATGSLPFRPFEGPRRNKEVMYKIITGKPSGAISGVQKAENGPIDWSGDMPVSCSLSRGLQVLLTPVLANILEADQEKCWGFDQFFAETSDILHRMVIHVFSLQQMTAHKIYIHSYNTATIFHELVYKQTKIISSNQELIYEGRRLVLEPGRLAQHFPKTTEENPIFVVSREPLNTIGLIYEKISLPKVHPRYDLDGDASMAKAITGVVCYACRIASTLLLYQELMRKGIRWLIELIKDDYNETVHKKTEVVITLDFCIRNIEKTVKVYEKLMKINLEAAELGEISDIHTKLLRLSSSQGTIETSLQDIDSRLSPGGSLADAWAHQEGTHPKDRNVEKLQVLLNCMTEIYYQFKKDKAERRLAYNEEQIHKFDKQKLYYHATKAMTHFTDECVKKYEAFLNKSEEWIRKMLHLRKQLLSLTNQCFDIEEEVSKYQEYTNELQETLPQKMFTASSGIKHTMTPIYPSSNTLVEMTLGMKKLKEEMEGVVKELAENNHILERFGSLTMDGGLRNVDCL

[20] = biological target: Serine/threonine-protein kinase TBK1 (Homo sapiens) (UniProt Q9UHD2); conditions: at 1 µM
[21] = biological target: Testis-specific serine/threonine-protein kinase 1 (Homo sapiens) (UniProt Q9BXA7); conditions: at 0.1 µM
[22] = biological target: Testis-specific serine/threonine-protein kinase 1 (Homo sapiens) (UniProt Q9BXA7); conditions: at 1 µM
[23] = biological target: Testis-specific serine/threonine-protein kinase 2 (Homo sapiens) (UniProt Q96PF2); conditions: at 0.1 µM
[24] = biological target: Testis-specific serine/threonine-protein kinase 2 (Homo sapiens) (UniProt Q96PF2); conditions: at 1 µM
[25] = biological target: Casein kinase I isoform alpha (Homo sapiens) (UniProt P48729); conditions: at 0.1 µM
Chain of Casein kinase I isoform alpha (Homo sapiens) (P48729 2-337 limits assumed): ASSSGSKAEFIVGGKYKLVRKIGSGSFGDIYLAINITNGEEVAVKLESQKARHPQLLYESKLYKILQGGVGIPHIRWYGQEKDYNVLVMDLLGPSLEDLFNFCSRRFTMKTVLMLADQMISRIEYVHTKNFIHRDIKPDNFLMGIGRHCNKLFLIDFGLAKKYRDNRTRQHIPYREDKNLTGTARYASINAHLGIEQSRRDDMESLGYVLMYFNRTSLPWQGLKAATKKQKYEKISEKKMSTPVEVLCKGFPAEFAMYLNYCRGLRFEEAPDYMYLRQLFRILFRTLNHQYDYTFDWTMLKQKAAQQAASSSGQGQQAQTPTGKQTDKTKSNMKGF

[26] = biological target: Casein kinase I isoform alpha (Homo sapiens) (UniProt P48729); conditions: at 1 µM
[27] = biological target: Casein kinase I isoform gamma-1 (Homo sapiens) (UniProt Q9HCP0); conditions: at 0.1 µM
Chain of Casein kinase I isoform gamma-1 (Homo sapiens) (Q9HCP0 whole entry, looked up, canonical isoform): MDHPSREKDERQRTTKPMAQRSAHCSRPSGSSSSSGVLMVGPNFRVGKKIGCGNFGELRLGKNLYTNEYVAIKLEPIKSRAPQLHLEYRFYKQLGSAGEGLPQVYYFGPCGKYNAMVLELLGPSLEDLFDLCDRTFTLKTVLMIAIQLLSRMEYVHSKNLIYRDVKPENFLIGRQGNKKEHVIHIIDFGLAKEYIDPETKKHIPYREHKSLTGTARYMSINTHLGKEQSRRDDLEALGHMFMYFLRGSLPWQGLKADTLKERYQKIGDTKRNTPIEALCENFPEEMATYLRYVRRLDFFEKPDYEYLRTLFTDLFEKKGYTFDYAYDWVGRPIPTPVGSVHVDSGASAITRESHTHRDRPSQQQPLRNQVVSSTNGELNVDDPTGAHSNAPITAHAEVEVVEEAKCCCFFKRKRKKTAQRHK

[28] = biological target: Casein kinase I isoform gamma-1 (Homo sapiens) (UniProt Q9HCP0); conditions: at 1 µM
[29] = biological target: Casein kinase I isoform gamma-2 (Homo sapiens) (UniProt P78368); conditions: at 0.1 µM
Chain of Casein kinase I isoform gamma-2 (Homo sapiens) (P78368 whole entry, looked up, canonical isoform): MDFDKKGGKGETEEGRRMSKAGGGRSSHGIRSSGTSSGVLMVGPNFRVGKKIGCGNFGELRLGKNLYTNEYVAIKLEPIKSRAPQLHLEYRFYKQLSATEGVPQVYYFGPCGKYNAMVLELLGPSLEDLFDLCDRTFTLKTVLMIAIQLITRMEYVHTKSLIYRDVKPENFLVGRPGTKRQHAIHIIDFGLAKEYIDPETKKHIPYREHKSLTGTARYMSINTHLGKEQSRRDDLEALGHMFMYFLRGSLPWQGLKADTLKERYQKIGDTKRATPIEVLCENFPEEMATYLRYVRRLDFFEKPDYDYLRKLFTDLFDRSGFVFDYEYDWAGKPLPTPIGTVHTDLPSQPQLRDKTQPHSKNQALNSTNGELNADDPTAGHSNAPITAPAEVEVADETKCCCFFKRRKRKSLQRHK

[30] = biological target: Casein kinase I isoform gamma-2 (Homo sapiens) (UniProt P78368); conditions: at 1 µM
[31] = biological target: Casein kinase I isoform gamma-3 (Homo sapiens) (UniProt Q9Y6M4); conditions: at 0.1 µM
[32] = biological target: Casein kinase I isoform gamma-3 (Homo sapiens) (UniProt Q9Y6M4); conditions: at 1 µM
[33] = biological target: Cyclin-dependent kinase 1 (Homo sapiens) (UniProt P06493); conditions: at 0.1 µM
[34] = biological target: Cyclin-dependent kinase 1 (Homo sapiens) (UniProt P06493); conditions: at 1 µM
[35] = biological target: Cyclin-dependent kinase 2 (Homo sapiens) (UniProt P24941); conditions: at 0.1 µM
[36] = biological target: Cyclin-dependent kinase 2 (Homo sapiens) (UniProt P24941); conditions: at 1 µM
[37] = biological target: Cyclin-dependent kinase 2 (Homo sapiens) (UniProt P24941); conditions: at 0.1 µM; remark: listed apart in the source
[38] = biological target: Cyclin-dependent kinase 2 (Homo sapiens) (UniProt P24941); conditions: at 1 µM; remark: listed apart in the source
[39] = biological target: T1, CDK3/Cyclin E (Homo sapiens) (UniProt P24864+Q00526); conditions: at 0.1 µM
[40] = biological target: T1, CDK3/Cyclin E (Homo sapiens); conditions: at 1 µM
[41] = biological target: Cyclin-dependent kinase 4 (Homo sapiens) (UniProt P11802); conditions: at 0.1 µM
[42] = biological target: Cyclin-dependent kinase 4 (Homo sapiens) (UniProt P11802); conditions: at 1 µM
[43] = biological target: Cyclin-dependent kinase 5 (Homo sapiens) (UniProt Q00535); conditions: at 0.1 µM
[44] = biological target: Cyclin-dependent kinase 5 (Homo sapiens) (UniProt Q00535); conditions: at 1 µM
[45] = biological target: Cyclin-dependent kinase 6 (Homo sapiens) (UniProt Q00534); conditions: at 0.1 µM
[46] = biological target: Cyclin-dependent kinase 6 (Homo sapiens) (UniProt Q00534); conditions: at 1 µM
[47] = biological target: Dual specificity protein kinase CLK2 (Homo sapiens) (UniProt P49760); conditions: at 0.1 µM
Chain of Dual specificity protein kinase CLK2 (Homo sapiens) (P49760 whole entry, looked up): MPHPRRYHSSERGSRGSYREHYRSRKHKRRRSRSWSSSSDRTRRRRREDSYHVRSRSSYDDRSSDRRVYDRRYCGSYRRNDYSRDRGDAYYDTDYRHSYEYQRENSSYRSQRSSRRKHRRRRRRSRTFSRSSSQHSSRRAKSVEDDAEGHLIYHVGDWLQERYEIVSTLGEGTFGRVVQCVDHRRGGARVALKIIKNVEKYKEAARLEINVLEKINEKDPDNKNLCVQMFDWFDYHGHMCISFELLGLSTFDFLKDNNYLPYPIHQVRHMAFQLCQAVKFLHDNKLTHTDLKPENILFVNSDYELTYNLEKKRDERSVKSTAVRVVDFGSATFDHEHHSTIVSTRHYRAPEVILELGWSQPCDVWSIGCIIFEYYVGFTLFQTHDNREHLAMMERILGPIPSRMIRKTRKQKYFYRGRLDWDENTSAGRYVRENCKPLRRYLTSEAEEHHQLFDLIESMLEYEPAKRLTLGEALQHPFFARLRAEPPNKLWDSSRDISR

[48] = biological target: Dual specificity protein kinase CLK2 (Homo sapiens) (UniProt P49760); conditions: at 1 µM
[49] = biological target: Dual specificity protein kinase CLK3 (Homo sapiens) (UniProt P49761); conditions: at 0.1 µM
Chain of Dual specificity protein kinase CLK3 (Homo sapiens) (P49761 whole entry, looked up): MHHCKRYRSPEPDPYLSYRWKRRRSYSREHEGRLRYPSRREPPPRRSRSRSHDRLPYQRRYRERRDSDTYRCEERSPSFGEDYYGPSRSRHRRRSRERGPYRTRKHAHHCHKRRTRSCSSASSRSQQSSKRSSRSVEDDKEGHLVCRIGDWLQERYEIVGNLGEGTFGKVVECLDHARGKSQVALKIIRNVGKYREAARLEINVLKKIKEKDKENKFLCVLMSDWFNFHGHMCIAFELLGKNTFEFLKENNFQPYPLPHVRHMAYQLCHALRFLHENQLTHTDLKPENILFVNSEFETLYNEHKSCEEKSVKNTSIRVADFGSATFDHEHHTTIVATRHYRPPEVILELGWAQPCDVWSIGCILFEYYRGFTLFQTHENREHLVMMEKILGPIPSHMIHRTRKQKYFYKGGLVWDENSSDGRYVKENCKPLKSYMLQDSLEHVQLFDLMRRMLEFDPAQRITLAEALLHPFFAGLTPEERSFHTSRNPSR

[50] = biological target: Dual specificity protein kinase CLK3 (Homo sapiens) (UniProt P49761); conditions: at 1 µM
[51] = biological target: Dual specificity tyrosine-phosphorylation-regulated kinase 1A (Homo sapiens) (UniProt Q13627); conditions: at 0.1 µM
[52] = biological target: Dual specificity tyrosine-phosphorylation-regulated kinase 1A (Homo sapiens) (UniProt Q13627); conditions: at 1 µM
[53] = biological target: Dual specificity tyrosine-phosphorylation-regulated kinase 1B (Homo sapiens) (UniProt Q9Y463); conditions: at 0.1 µM
[54] = biological target: Dual specificity tyrosine-phosphorylation-regulated kinase 1B (Homo sapiens) (UniProt Q9Y463); conditions: at 1 µM
[55] = biological target: Dual specificity tyrosine-phosphorylation-regulated kinase 2 (Homo sapiens) (UniProt Q92630); conditions: at 0.1 µM
Chain of Dual specificity tyrosine-phosphorylation-regulated kinase 2 (Homo sapiens) (Q92630 whole entry): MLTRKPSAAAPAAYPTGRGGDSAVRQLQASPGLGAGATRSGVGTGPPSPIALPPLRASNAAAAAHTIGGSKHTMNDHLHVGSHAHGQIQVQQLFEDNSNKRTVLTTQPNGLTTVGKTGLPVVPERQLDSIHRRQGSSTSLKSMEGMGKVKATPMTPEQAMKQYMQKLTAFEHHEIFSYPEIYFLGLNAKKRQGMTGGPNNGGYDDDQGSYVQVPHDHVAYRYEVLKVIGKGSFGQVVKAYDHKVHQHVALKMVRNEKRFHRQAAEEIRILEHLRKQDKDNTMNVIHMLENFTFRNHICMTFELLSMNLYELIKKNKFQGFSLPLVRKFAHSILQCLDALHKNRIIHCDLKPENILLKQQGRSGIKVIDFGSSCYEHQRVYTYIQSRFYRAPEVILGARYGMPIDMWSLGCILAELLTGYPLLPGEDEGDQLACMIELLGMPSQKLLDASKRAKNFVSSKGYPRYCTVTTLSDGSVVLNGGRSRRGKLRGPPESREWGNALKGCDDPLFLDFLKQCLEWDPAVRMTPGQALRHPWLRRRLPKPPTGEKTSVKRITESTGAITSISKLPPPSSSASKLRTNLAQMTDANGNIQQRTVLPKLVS

[56] = biological target: Dual specificity tyrosine-phosphorylation-regulated kinase 2 (Homo sapiens) (UniProt Q92630); conditions: at 1 µM

Chain of PAS domain-containing serine/threonine-protein kinase (Homo sapiens) (Q96RG2 whole entry, the tested form may be a part, canonical isoform): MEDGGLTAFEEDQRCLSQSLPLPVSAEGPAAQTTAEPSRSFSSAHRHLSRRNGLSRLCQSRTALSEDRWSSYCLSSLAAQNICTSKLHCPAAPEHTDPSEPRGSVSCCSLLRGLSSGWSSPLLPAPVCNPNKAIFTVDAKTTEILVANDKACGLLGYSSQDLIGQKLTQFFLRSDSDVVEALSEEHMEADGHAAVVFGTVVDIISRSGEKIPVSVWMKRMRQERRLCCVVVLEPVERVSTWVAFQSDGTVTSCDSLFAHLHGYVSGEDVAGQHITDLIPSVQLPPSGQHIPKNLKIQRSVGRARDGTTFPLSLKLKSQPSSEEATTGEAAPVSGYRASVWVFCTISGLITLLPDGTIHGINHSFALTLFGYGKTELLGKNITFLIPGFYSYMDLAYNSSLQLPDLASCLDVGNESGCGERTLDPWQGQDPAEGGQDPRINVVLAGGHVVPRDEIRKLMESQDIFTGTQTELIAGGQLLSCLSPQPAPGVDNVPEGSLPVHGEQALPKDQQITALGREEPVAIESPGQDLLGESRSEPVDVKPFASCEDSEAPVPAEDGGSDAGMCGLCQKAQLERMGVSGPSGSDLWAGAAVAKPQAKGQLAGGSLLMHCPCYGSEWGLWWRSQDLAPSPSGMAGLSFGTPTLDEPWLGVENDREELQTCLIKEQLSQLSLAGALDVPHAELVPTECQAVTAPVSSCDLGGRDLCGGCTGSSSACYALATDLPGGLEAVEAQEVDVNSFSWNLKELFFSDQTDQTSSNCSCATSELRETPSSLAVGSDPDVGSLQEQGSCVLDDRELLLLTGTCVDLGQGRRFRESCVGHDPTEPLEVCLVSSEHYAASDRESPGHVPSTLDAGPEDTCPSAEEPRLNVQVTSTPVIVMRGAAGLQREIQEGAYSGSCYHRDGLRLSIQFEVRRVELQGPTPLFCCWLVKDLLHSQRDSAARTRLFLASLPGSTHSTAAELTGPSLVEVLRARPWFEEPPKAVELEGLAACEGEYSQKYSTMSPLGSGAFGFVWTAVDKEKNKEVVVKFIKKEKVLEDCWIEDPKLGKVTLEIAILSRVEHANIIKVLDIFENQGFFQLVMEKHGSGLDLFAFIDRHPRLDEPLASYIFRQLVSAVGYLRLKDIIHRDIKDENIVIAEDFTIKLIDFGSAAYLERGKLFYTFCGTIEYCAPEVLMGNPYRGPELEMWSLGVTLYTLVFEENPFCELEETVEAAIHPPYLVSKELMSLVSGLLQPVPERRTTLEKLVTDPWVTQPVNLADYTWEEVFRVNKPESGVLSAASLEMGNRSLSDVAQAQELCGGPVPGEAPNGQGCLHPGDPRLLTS

`CNC(=O)Oc1cc(C)c(/C=C/c2cncc(C(=O)NC)c2)c(C)c1` was tested. Which inhibition [1] did it give?
Its inhibition is 0.86%.

And the inhibition [2]?
The inhibition was -0.55%.

What about the inhibition [3] of the same compound?
The inhibition was 0.19%.

What about the inhibition [4] of the same compound?
The inhibition was 3.49%.

What about the inhibition [5] of the same compound?
The inhibition was 4.46%.

What about the inhibition [6] of the same compound?
The inhibition was 1.16%.

And the inhibition [7]?
Its inhibition is 0.83%.

What about the inhibition [8] of the same compound?
Its inhibition is 1.46%.

And the inhibition [9]?
Its inhibition is -0.21%.

And the inhibition [10]?
Its inhibition is 0.61%.

And the inhibition [11]?
Its inhibition is -0.49%.

What about the inhibition [12] of the same compound?
Its inhibition is 0.47%.

And the inhibition [13]?
The inhibition was 0.29%.

What about the inhibition [14] of the same compound?
The inhibition was -1.1%.

What about the inhibition [15] of the same compound?
Its inhibition is 46.9%.

What about the inhibition [16] of the same compound?
Its inhibition is 88.6%.

And the inhibition [17]?
The inhibition was 7.72%.

What about the inhibition [18] of the same compound?
The inhibition was 30.4%.

And the inhibition [19]?
Its inhibition is 2.75%.

And the inhibition [20]?
The inhibition was 3.73%.

What about the inhibition [21] of the same compound?
Its inhibition is 1.39%.

What about the inhibition [22] of the same compound?
Its inhibition is 0.21%.

What about the inhibition [23] of the same compound?
Its inhibition is 1.46%.

And the inhibition [24]?
The inhibition was -0.8%.

And the inhibition [25]?
The inhibition was 1.61%.

What about the inhibition [26] of the same compound?
Its inhibition is 3.51%.

And the inhibition [27]?
The inhibition was 1.33%.

And the inhibition [28]?
The inhibition was 2.91%.

What about the inhibition [29] of the same compound?
Its inhibition is 0.3%.

What about the inhibition [30] of the same compound?
The inhibition was 2.73%.

And the inhibition [31]?
Its inhibition is 1.68%.

And the inhibition [32]?
Its inhibition is 4.49%.

What about the inhibition [33] of the same compound?
Its inhibition is -0.06%.

What about the inhibition [34] of the same compound?
The inhibition was -0.3%.

And the inhibition [35]?
Its inhibition is 0.63%.

And the inhibition [36]?
Its inhibition is -1.72%.

What about the inhibition [37] of the same compound?
Its inhibition is 1.5%.

And the inhibition [38]?
The inhibition was 0.5%.

What about the inhibition [39] of the same compound?
The inhibition was 0.33%.

And the inhibition [40]?
The inhibition was 1.01%.

What about the inhibition [41] of the same compound?
Its inhibition is 0.95%.

What about the inhibition [42] of the same compound?
Its inhibition is 2.18%.

And the inhibition [43]?
The inhibition was 0.2%.

What about the inhibition [44] of the same compound?
The inhibition was -0.43%.

What about the inhibition [45] of the same compound?
The inhibition was -2.38%.

What about the inhibition [46] of the same compound?
The inhibition was 0.77%.

And the inhibition [47]?
Its inhibition is 1.89%.

What about the inhibition [48] of the same compound?
Its inhibition is 4.38%.

What about the inhibition [49] of the same compound?
Its inhibition is 0.33%.

And the inhibition [50]?
Its inhibition is 1.86%.

And the inhibition [51]?
Its inhibition is -0.43%.

What about the inhibition [52] of the same compound?
The inhibition was 6.77%.

And the inhibition [53]?
Its inhibition is -0.07%.

What about the inhibition [54] of the same compound?
The inhibition was 0.76%.

What about the inhibition [55] of the same compound?
Its inhibition is 2.64%.

What about the inhibition [56] of the same compound?
The inhibition was 2.73%.
